# Laboratory results as given in PubChem BioAssay AID652105 (National Center for Advancing Translational Sciences (NCATS), 2013).
# Screen size: about 330,000 compounds; about 4,100 (1.2%) were called active. About 2% were inconclusive and are not listed. This is one part of a sample in which actives are shown more often than they occur. Rule for the calls: active = max response of -50% or lower; inconclusive = between -30% and -50%; inactive = -30% or higher.
# Biological target: Phosphatidylinositol 5-phosphate 4-kinase type-2 alpha (Homo sapiens) (UniProt P48426)
# Experiment: qHTS for Inhibitors of phosphatidylinositol 5-phosphate 4-kinase (PI5P4K); note: value at the top dose of about 77 µM
# Details: PI5P4Kalpha enzyme, ADP-Glo luminescence, 60 min; hits give low values
# Description: In addition to finding PI5P, we discovered the type II phosphatidylinositol 5-phosphate 4-kinase (PI5P4K) family (alpha, beta, gamma isoforms) that catalyze the conversion of PI5P to PI(4,5)P2. Alternatively, PI(4,5)P2 can also be synthesized through phosphatidylinositol-4-phosphate (PI4P) by the type I phosphatidylinositol 4-phosphate 5-kinases (PI4P5K). These PI5P4K enzymes therefore represent one way by which cells can regulate endogenous PI5P levels and play important roles in insulin signaling and in stress responses.
# This proposal aims to identify and optimize specific modulators of human PI5P4K, phosphatidylinositol-5-phosphate 4-kinase (Type II PIPK), a family of kinases that regulate AKT signaling and tumor cell growth. In this project we aim to identify inhibitors of human PI5P4K using a quantitative high-throughput screening approach against the MLSMR containing ~400,000 small molecules.
# NIH Chemical Genomics Center [NCGC]
# NIH Molecular Libraries Probe Centers Network [MLPCN]
# Assay Submitter (PI): Atsuo Sasaki, Beth Israel Deaconess Medical Center
# 2 microL of PI5P4Kalpha/substrate buffer (columns 1-2, 5-48) are dispensed into Greiner white solid bottom 1536-well assay plates; column 3 receives only PI5P4Kalpha buffer as 0x substrate controls; column 4 receives only substrate buffer as 0x PI5P4Kalpha controls. Final assay buffer consists of 0.038 M HEPES pH 7.4, 0.28 mM EGTA, 0.1% CHAPS, and 5% DMSO (final concentration). Compounds are then transferred via Kalypsys pin tool equipped with 1536-pin array (10 nL slotted pins, V&P Scientific, San Diego, CA). Following addition of compound, 1 microL of ATP (5 microM final concentration, all columns) is added to initiate the reaction. ATP is diluted in an assay buffer consisting of 0.02 M HEPES pH 7.4, 60 mM MgCl2, 15 microM ATP, and 0.1% CHAPS. The plates are then incubated at room temperature for 60 minutes. ADP-Glo reagent 1 is added (2 microL) and plates incubated for 45 minutes, before ADP-Glo reagent 2 (4 microL) is added and plates incubated for 30 minutes. They are then transferred to a ViewLux high-throughput CCD imager (PerkinElmer) wherein single end-point measurements of luminescence are acquired using a clear filter.
# % is set by controls: 0 for no effect and ±100 for the full control effect.
# Phosphatidylinositol 5-phosphate 4-kinase type-2 alpha (Homo sapiens), sequence (P48426 whole entry, looked up): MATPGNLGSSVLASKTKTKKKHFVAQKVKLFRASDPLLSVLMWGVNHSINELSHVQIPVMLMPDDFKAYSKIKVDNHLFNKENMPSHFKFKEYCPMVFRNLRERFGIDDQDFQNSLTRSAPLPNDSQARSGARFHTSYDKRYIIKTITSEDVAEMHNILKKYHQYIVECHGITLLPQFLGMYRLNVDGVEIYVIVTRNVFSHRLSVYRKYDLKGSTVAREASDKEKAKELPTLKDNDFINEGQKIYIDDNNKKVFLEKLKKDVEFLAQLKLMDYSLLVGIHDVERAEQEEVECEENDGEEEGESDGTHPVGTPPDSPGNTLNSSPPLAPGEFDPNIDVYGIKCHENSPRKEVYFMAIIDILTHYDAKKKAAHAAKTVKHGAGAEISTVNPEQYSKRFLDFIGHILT
row,SMILES,max response
1,C[C@@H]1CN([C@H](C)CO)S(=O)(=O)c2ccc(C#C[C@@H](C)O)cc2O[C@@H]1CN(C)Cc1ccc(-c2ccccc2)cc1,2.03% (inactive)
2,Cc1ccnc(-n2sc3ccccc3c2=O)n1,-98.6% (active)
3,CCc1nc2ccc(C(=O)NCCNC(C)=O)cn2c1N(CC)Cc1cccc(Br)c1,2.11% (inactive)
4,CC(=O)NCCc1nc2cc(NC(=O)c3ccccc3)ccc2n1C,-3.2% (inactive)
5,O=C1C=C(NS(=O)(=O)c2ccccc2)C(=O)c2ccccc21,1.96% (inactive)
6,Cc1ccccc1C1=NC(C(F)(F)F)(C(F)(F)F)c2c(n(-c3ccc(F)cc3)c(=O)[nH]c2=O)N1,-8.19% (inactive)
7,CCN(CC)CCN(C)C(c1ccnc2ccccc12)c1nnnn1-c1ccc2c(c1)OCCO2 (stereo not given),-0.0355% (inactive)
8,CN(C)c1cc(-c2ccc(F)cc2)oc(=O)c1Cl,-9.22% (inactive)
9,N=c1c2c3c(sc2ncn1N)CCCCC3,0.011% (inactive)
10,CC1(C(=O)NCc2ccccc2)CN(S(C)(=O)=O)CC(=O)N1CC(F)(F)F (stereo not given),-7.01% (inactive)
11,CCOC(=O)C1=CC[C@@H](c2ccncc2)N(S(=O)(=O)c2ccc(C)cc2)C1,-0.549% (inactive)
12,CCC(=C/c1sc2ccc3ccccc3c2[n+]1C)/C=C1\Sc2ccc3ccccc3c2N1C,-90.2% (active)
13,COC(=O)C[C@H]1C=C[C@H](NC(=O)c2ccc(F)cc2)[C@@H](CO)O1,-0.944% (inactive)
14,CCCc1[nH]nc2c1C(c1ccc(OC)c(Cn3nc(C)c(Br)c3C)c1)C(C#N)=C(N)O2 (stereo not given),-0.298% (inactive)
15,CC(C)Nc1nc(NCCOc2ccccc2Cl)c2sccc2n1,-24.4% (inactive)
16,COC(=O)c1ccc2nc(-c3ccc(F)cc3)c(Cc3ccc(C)cc3)n2c1,0.932% (inactive)
17,COc1cc(/C=N/O)cc(Br)c1OCc1cccc(Cl)c1,39.6% (inactive)
18,C[C@@H]1CN([C@@H](C)CO)C(=O)CCCn2nncc2CO[C@@H]1CN(C)S(=O)(=O)c1ccc(-c2ccccc2)cc1,-0.942% (inactive)
19,CS(=O)(=O)c1ccc2c(c1)SC1=NC(=O)/C(=C/c3ccco3)C(=N)N12,-79.5% (active)
20,Nn1c(SCC(=O)Nc2nccs2)nnc1-c1ccco1,-11.2% (inactive)

row,SMILES,max response
1,CCCNC(=O)C1(C)CCN(Cc2ccc(Cl)c(Cl)c2)C1 (stereo not given),6.81% (inactive)
2,C=CCC[C@@H](CCCCC)OC(=O)/C=C/[C@@H](O)[C@H](O)C[C@H](O)CC=C,17.3% (inactive)
3,O=C(Cc1cccs1)Nc1nnc(SCc2ccc(F)cc2)s1,6.84% (inactive)
4,COc1ccc(CN2C[C@H]3CON(C)[C@H]3C[C@H]2c2ccc(-c3cccc(F)c3)cc2)cc1,18.3% (inactive)
5,O=C(NC1CCCCC1)C(c1cc2ccccc2o1)n1c(=O)c(-c2ccco2)nc2ccccc21 (stereo not given),-75.5% (active)
6,CC(=O)N1c2ccc(S(=O)(=O)NCCC(=O)N(C)C3CCCCC3)cc2CC1C (stereo not given),-54.5% (active)
7,CC(=O)c1nn(-c2ccccc2)c(=Nc2ccccc2)cc1C,-0.302% (inactive)
8,CC(=O)c1c(C)[nH]c(=S)c(C#N)c1-c1ccc(F)cc1,-20.4% (inactive)
9,CCC(C)CN1C(=O)CSCC1(C)C(=O)NCc1ccccc1 (stereo not given),-2.56% (inactive)
10,O=C1/C(=C\c2ccc([N+](=O)[O-])cc2)CS(=O)(=O)C/C1=C/c1ccc([N+](=O)[O-])cc1,-83.1% (active)
11,Cc1nc(C(F)(F)F)ccc1C(=O)N1CCC1(C)C(=O)NS(=O)(=O)c1ccc(F)cc1F (stereo not given),-1.9% (inactive)
12,COc1ccccc1Cc1c(-c2ccc(Cl)cc2)nc2ccc(Cl)cn12,-3.05% (inactive)
13,O=C(Nc1ccc(OCCO)cc1)c1csc([C@H]2C[C@H](O)[C@@H](CO)O2)n1,-3.56% (inactive)
14,Cc1ccc(/C=N/NC(=O)c2cc3ccccc3cc2O)o1,-60.2% (active)
15,COc1ccc(N(C(=O)c2cccnc2)S(=O)(=O)c2ccc3c(c2)n(C)c(=O)n3C)cc1,-3.4% (inactive)
16,O=C(/C=C/c1c(Cl)cccc1Cl)NCc1ccccc1,3.82% (inactive)
17,Cc1cn([C@H]2C[C@H](O)[C@@H](/C=C/C(=O)NCCCc3ccccc3)O2)c(=O)[nH]c1=O,-0.963% (inactive)
18,CC(=O)OC[C@@H]1CN(Cc2ccccc2)C[C@H](n2cnc3c(NCc4ccco4)ncnc32)O1,-7.06% (inactive)
19,c1ccc(-c2cc(-c3nnc4sc(-c5ccccn5)nn34)[nH]n2)cc1,-57.7% (active)
20,CC(=O)c1cc(-c2ccccc2)[nH]c1N1CCCC1,-3.68% (inactive)

row,SMILES,max response
1,O=C(COC(=O)CCC(=O)c1cccs1)NCc1ccco1,-63% (active)
2,O=c1cc(CN2CCN(S(=O)(=O)/C=C/c3ccccc3)CC2)c2ccc(O)cc2o1,-55% (active)
3,CC(=O)c1cccc(-c2cnc3c(NC=O)cc(-c4cccc(C(=O)N(C)C)c4)cn23)c1,-9.37% (inactive)
4,CCn1c(SC)nc(O)c(C(c2ccc(OC)c(O)c2)c2c(O)nc(SC)n(CC)c2=O)c1=O,-12.5% (inactive)
5,Nc1cccc(-c2cncc(N3CCN(Cc4ccccn4)CC3)n2)c1,-6.48% (inactive)
6,Cc1cc2nc(-c3ccc(Cl)cc3)c(Cc3cccc(F)c3)n2c(C)c1Br,-6.22% (inactive)
7,CC(Sc1nnnn1C1CCCCC1)C(=O)O (stereo not given),-91% (active)
8,COc1ccc(S(=O)(=O)N(C)C[C@H]2OCc3cnnn3CCCC(=O)N([C@H](C)CO)C[C@H]2C)cc1,3.6% (inactive)
9,CC(=O)N1c2ccc(S(=O)(=O)N(C)CC(=O)N(C)Cc3ccccc3)cc2CC1C (stereo not given),-1.34% (inactive)
10,CCOc1cccc(/C=N/N2C(=O)CSC2=S)c1O,-51.6% (active)
11,CCCc1[nH]nc2c1C(c1ccc(Br)s1)C(C#N)=C(N)O2 (stereo not given),-24.7% (inactive)
12,COC(=O)[C@]12CCCCC=C1N(Cc1ccco1)C(=O)[C@H](CC(=O)NCCCCc1ccccc1)C2,0.498% (inactive)
13,CCOC(=O)C1Nc2ccc(C(F)(F)F)cc2C2C=CCC12 (stereo not given),-55.4% (active)
14,CC1=C(C(=O)OC(C)(C)C)C(c2ccc(Br)cc2)NC(=O)N1CCCC(=O)O (stereo not given),-68.2% (active)
15,Cc1nc(C(F)(F)F)ccc1C(=O)N1CCC1(C)C(=O)NS(=O)(=O)c1ccccc1Cl (stereo not given),-2.74% (inactive)
16,CCOC(=O)CSc1nccc(N(C)C)c1C#N,-3.71% (inactive)
17,Cc1cccc(CNC(=O)c2sc(=O)n(Cc3ccccc3C)c2C)c1,0.532% (inactive)
18,COc1ccc(/C=N/NC(=O)c2ccc3c(c2)OCCO3)c(OC)c1,3.95% (inactive)
19,C=CCNC(=O)CSc1nc2sc(C)c(C)c2c(=O)[nH]1,-2.42% (inactive)
20,O=C(Nc1ccc(S(=O)(=O)Nc2nccs2)cc1)c1cc(=O)[nH]c2ccccc12,-12.6% (inactive)
